# Read-outs that look alike come from different tables or passages of the source.
# Assays:
# MEK5 = test system: T1, MEK5; settings: concentration: 1 μM, replicates: in singlicate; n = 1
# T1 construct: gene MAP2K5
# MEK6 = test system: T2, MEK6; settings: concentration: 1 μM, replicates: in singlicate; n = 1
# T2 construct: gene MAP2K6
# MELK = settings: concentration: 1 μM, replicates: in singlicate; n = 1
# MERTK = settings: concentration: 1 μM, replicates: in singlicate; n = 1
# MET = settings: concentration: 1 μM, replicates: in singlicate; n = 1
# MINK = test system: T3, MINK; settings: concentration: 1 μM, replicates: in singlicate; n = 1
# T3 construct: gene MINK1
# MKK7 = settings: concentration: 1 μM, replicates: in singlicate; n = 1
# MKNK1 = settings: concentration: 1 μM, replicates: in singlicate; n = 1
# MKNK2 = settings: concentration: 1 μM, replicates: in singlicate; n = 1
# MLCK = test system: T4, MLCK; settings: concentration: 1 μM, replicates: in singlicate; n = 1
# T4 construct: gene MYLK3
# MLK1 = test system: T5, MLK1; settings: concentration: 1 μM, replicates: in singlicate; n = 1
# T5 construct: gene MAP3K9
# MLK2 = settings: concentration: 1 μM, replicates: in singlicate; n = 1
# MLK3 = settings: concentration: 1 μM, replicates: in singlicate; n = 1
# MRCKA = settings: n = 1
# MRCKB = test system: T6, MRCKB; settings: concentration: 1 μM, replicates: in singlicate; n = 1
# T6 construct: gene CDC42BPB
# MST1R = settings: concentration: 1 μM, replicates: in singlicate; n = 1
# MST1 = test system: T7, MST1; settings: concentration: 1 μM, replicates: in singlicate; n = 1
# T7 construct: gene STK4
# MST2 = test system: T8, MST2; settings: concentration: 1 μM, replicates: in singlicate; n = 1
# T8 construct: gene STK3
# MST3 = test system: T9, MST3; settings: concentration: 1 μM, replicates: in singlicate; n = 1
# T9 construct: gene STK24
# MST4 = settings: concentration: 1 μM, replicates: in singlicate; n = 1
# [1] = concentration: 1 μM, replicates: in singlicate
# 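Note: KINOMEscan kinase panel screen.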
structure (smiles),measurement,setting,value
CCn1c(-c2nonc2N)nc2c(C#CC(C)(C)O)ncc(OCCCCN)c21.O=C(O)C(F)(F)F.O=C(O)C(F)(F)F [GSK507274],%Inh,MEK5,0%
same,%Inh,MEK6,0%
same,%Inh,MELK,1%
same,%Inh,MERTK,30%
same,%Inh,MET,0%
same,%Inh,MINK,0%
same,%Inh,MKK7,0%
same,%Inh,MKNK1,0%
same,%Inh,MKNK2,11%
same,%Inh,MLCK,13%
same,%Inh,MLK1,0%
same,%Inh,MLK2,0%
same,%Inh,MLK3,0%
same,%Inh,MRCKA; 1 µM,17%
same,%Inh,MRCKB,5%
same,%Inh,MST1R,33%
same,%Inh,MST1,3%
same,%Inh,MST2,0%
same,%Inh,MST3,0%
same,%Inh,MST4,2%
CCS(=O)(=O)c1ccc(OC)c(Nc2nccc(-c3c(-c4cccc(NC(=O)c5c(F)cccc5F)c4)nn4ncccc34)n2)c1 [GSK326180],%Inh,MEK5,99.6%
same,%Inh,MEK6,0%
same,%Inh,MELK,0%
same,%Inh,MERTK,9%
same,%Inh,MET,2%
same,%Inh,MINK,0%
same,%Inh,MKK7,14%
same,%Inh,MKNK1,3%
same,%Inh,MKNK2,12%
same,%Inh,MLCK,0%
same,%Inh,MLK1,0%
same,%Inh,MLK2,0%
same,%Inh,MLK3,0%
same,%Inh,MRCKA; [1],24%
same,%Inh,MRCKB,11%
same,%Inh,MST1R,0%
same,%Inh,MST1,21%
same,%Inh,MST2,28%
same,%Inh,MST3,0%
same,%Inh,MST4,0%
Cc1cccc(Nc2nc(N[C@H]3CCNC3)ncc2C(N)=O)c1.Cl [GSK2197149],%Inh,MEK5,99.8%
same,%Inh,MEK6,50%
same,%Inh,MELK,20%
same,%Inh,MERTK,37%
same,%Inh,MET,0%
same,%Inh,MINK,76%
same,%Inh,MKK7,4%
same,%Inh,MKNK1,0%
same,%Inh,MKNK2,51%
same,%Inh,MLCK,24%
same,%Inh,MLK1,92.9%
same,%Inh,MLK2,4%
same,%Inh,MLK3,86%
same,%Inh,MRCKA; [1],0%
same,%Inh,MRCKB,0%
same,%Inh,MST1R,0%
same,%Inh,MST1,43%
same,%Inh,MST2,0%
same,%Inh,MST3,31%
same,%Inh,MST4,36%
CCCCc1nn2ncccc2c1-c1ccnc(Nc2ccc(N3CCN(C)CC3)cc2)n1 [GW684941],%Inh,MEK5,98.9%
same,%Inh,MEK6,0%
same,%Inh,MELK,0%
same,%Inh,MERTK,56%
same,%Inh,MET,8%
same,%Inh,MINK,43%
same,%Inh,MKK7,0%
same,%Inh,MKNK1,9%
same,%Inh,MKNK2,64%
same,%Inh,MLCK,0%
same,%Inh,MLK1,0%
same,%Inh,MLK2,5%
same,%Inh,MLK3,0%
same,%Inh,MRCKA; [1],19%
same,%Inh,MRCKB,17%
same,%Inh,MST1R,45%
same,%Inh,MST1,0%
same,%Inh,MST2,0%
same,%Inh,MST3,1%
same,%Inh,MST4,0%
CN(C)Cc1ccc(-c2ccc3c(Nc4ccc(Oc5ccccn5)cc4)ccnc3c2)o1 [GW567148],%Inh,MEK5,100%
same,%Inh,MEK6,0%
same,%Inh,MELK,0%
same,%Inh,MERTK,38%
same,%Inh,MET,12%
same,%Inh,MINK,36%
same,%Inh,MKK7,0%
same,%Inh,MKNK1,0%
same,%Inh,MKNK2,38%
same,%Inh,MLCK,0%
same,%Inh,MLK1,0%
same,%Inh,MLK2,0%
same,%Inh,MLK3,1%
same,%Inh,MRCKA; [1],0%
same,%Inh,MRCKB,0%
same,%Inh,MST1R,41%
same,%Inh,MST1,14%
same,%Inh,MST2,0%
same,%Inh,MST3,0%
same,%Inh,MST4,0%
Fc1ccc(-c2ncn(C3CCNCC3)c2-c2ccnc(Oc3ccc(-c4ccccc4)cc3)n2)cc1 [SB-245391],%Inh,MEK5,17%
same,%Inh,MEK6,29%
same,%Inh,MELK,27%
same,%Inh,MERTK,0%
same,%Inh,MET,50%
same,%Inh,MINK,30%
same,%Inh,MKK7,11%
same,%Inh,MKNK1,0%
same,%Inh,MKNK2,10%
same,%Inh,MLCK,0%
same,%Inh,MLK1,52%
same,%Inh,MLK2,46%
same,%Inh,MLK3,0%
same,%Inh,MRCKA; [1],26%
same,%Inh,MRCKB,59%
same,%Inh,MST1R,0%
same,%Inh,MST1,27%
same,%Inh,MST2,30%
same,%Inh,MST3,14%
same,%Inh,MST4,31%
c1ccc(-c2cnc3nccnn23)cc1 [AH20685],%Inh,MEK5,0%
same,%Inh,MEK6,0%
same,%Inh,MELK,0%
same,%Inh,MERTK,0%
same,%Inh,MET,0%
same,%Inh,MINK,0%
same,%Inh,MKK7,0%
same,%Inh,MKNK1,2%
same,%Inh,MKNK2,11%
same,%Inh,MLCK,9%
same,%Inh,MLK1,0%
same,%Inh,MLK2,0%
same,%Inh,MLK3,0%
same,%Inh,MRCKA; [1],0%
same,%Inh,MRCKB,0%
same,%Inh,MST1R,38%
same,%Inh,MST1,5%
same,%Inh,MST2,0%
same,%Inh,MST3,0%
same,%Inh,MST4,0%
Cc1ccc(C(=O)N2CC[C@@H](O)C2)cc1-n1c(C)cc(OCc2ccc(F)cc2F)c(Br)c1=O,%Inh,MEK5,0%
same,%Inh,MEK6,0%
same,%Inh,MELK,0%
same,%Inh,MERTK,0%
same,%Inh,MET,0%
same,%Inh,MINK,0%
same,%Inh,MKK7,0%
same,%Inh,MKNK1,0%
same,%Inh,MKNK2,0%
same,%Inh,MLCK,0%
same,%Inh,MLK1,0%
same,%Inh,MLK2,5%
same,%Inh,MLK3,0%
same,%Inh,MRCKA; [1],0%
same,%Inh,MRCKB,0%
same,%Inh,MST1R,3%
same,%Inh,MST1,0%
same,%Inh,MST2,5%
same,%Inh,MST3,5%
same,%Inh,MST4,0%
CC(C)(C)c1ccc2nccc(Nc3cccc(O)c3)c2c1 [GW856795],%Inh,MEK5,52%
same,%Inh,MEK6,0%
same,%Inh,MELK,1%
same,%Inh,MERTK,0%
same,%Inh,MET,0%
same,%Inh,MINK,0%
same,%Inh,MKK7,31%
same,%Inh,MKNK1,47%
same,%Inh,MKNK2,23%
same,%Inh,MLCK,0%
same,%Inh,MLK1,0%
same,%Inh,MLK2,3%
same,%Inh,MLK3,0%
same,%Inh,MRCKA; [1],0%
same,%Inh,MRCKB,0%
same,%Inh,MST1R,32%
same,%Inh,MST1,0%
same,%Inh,MST2,18%
same,%Inh,MST3,0%
same,%Inh,MST4,0%
